The source of these data is PubChem BioAssay (NCI).

Test in all cases: NCI-60 one-dose screen, 48 h (100 = growth as untreated, 0 = no growth, -100 = all killed)
One experiment deals with K-562 leukemia. Conditions: 10 µM unless noted.
In a further experiment the test system is MALME-3M melanoma. Conditions: 10 µM unless noted.
The next experiment has as its system MDA-MB-231 breast. Conditions: 10 µM unless noted.
In another experiment the test system is RXF 393 renal. The note with it: 10 µM unless noted.
Another experiment relates to SF-268 CNS. Conditions: 10 µM unless noted.
The next experiment deals with SF-295 CNS. The note with it: 10 µM unless noted.
The subject of the next experiment is SF-539 CNS. The note with it: 10 µM unless noted.
The next experiment relates to UACC-257 melanoma. The note with it: 10 µM unless noted.
Another experiment deals with M14 melanoma. The note with it: 10 µM unless noted.
The subject of the next experiment is HCT-15 colon. Conditions: 10 µM unless noted.
The next experiment has as its system HT29 colon. Conditions: 10 µM unless noted.
The next experiment relates to SNB-75 CNS. Conditions: 10 µM unless noted.
Another experiment concerns SNB-19 CNS. The note with it: 10 µM unless noted.
Another experiment relates to U251 CNS. The note with it: 10 µM unless noted.
Another experiment deals with PC-3 prostate. Conditions: 10 µM unless noted.
A further experiment deals with SK-MEL-5 melanoma. The note with it: 10 µM unless noted.
In the next experiment the test system is UACC-62 melanoma. Conditions: 10 µM unless noted.
The subject of a further experiment is LOX IMVI melanoma. Conditions: 10 µM unless noted.
Another experiment concerns SK-MEL-28 melanoma. The note with it: 10 µM.
The next experiment has as its system SK-MEL-2 melanoma. Conditions: 10 µM unless noted.

About 83,000 compounds went through this panel and 20% of them were active in at least one assay; those are over-represented in the sample as a whole.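 Cells were grown in 96-well plates and exposed to the test compound at a single concentration for 48 hours; results are reported as percent growth, with values below 10 considered active.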 A number with no mark means an inactive call. Active and inactive are the calls of the source.

As for `NNC(=O)CNC(=O)Nc1n[nH]c(=S)s1`, the growth in the experiment on K-562 leukemia was 90.3%; in the experiment on MALME-3M melanoma it was 87%; in the experiment with MDA-MB-231 breast, 112%; in the experiment on RXF 393 renal, 124%; with SF-268 CNS it was 107%; in the experiment on SF-295 CNS, 94%. The growth with SF-539 CNS is 109%; with UACC-257 melanoma, 99.9%; in the experiment with M14 melanoma, 93.5%; in the experiment on HCT-15 colon it was 109%; in the experiment on HT29 colon, 95.9%; with SNB-75 CNS it was 92.1%. Besides, the growth was 106% with SNB-19 CNS; 105% in the experiment on U251 CNS; 95.9% with PC-3 prostate; 105% with SK-MEL-5 melanoma; 104% with UACC-62 melanoma; 98.1% with LOX IMVI melanoma. The growth with SK-MEL-28 melanoma was 106%.
With `COc1ccc(-c2nc(-c3ccccc3)c(-c3ccccc3)[nH]2)cc1OC1CCCCC1`, the growth in the experiment with K-562 leukemia was 81.4%; in the experiment on MALME-3M melanoma, 73%; with MDA-MB-231 breast it was 67%; in the experiment on RXF 393 renal it was 105%; in the experiment on SF-268 CNS it was 84.4%; in the experiment with SF-295 CNS, 80.9%. For the same compound, the growth in the experiment on SF-539 CNS was 102%; with UACC-257 melanoma it was 93.8%; in the experiment on M14 melanoma, 92.2%; in the experiment on HCT-15 colon, 93.4%; with HT29 colon it was 99.1%; with SNB-75 CNS, 78.7%. Further, the growth in the experiment on SNB-19 CNS is 85.8%; in the experiment on U251 CNS it was 90.3%; in the experiment on PC-3 prostate, 64.8%; in the experiment with SK-MEL-5 melanoma it was 93.6%; in the experiment on UACC-62 melanoma, 76.7%; with LOX IMVI melanoma, 83.4%. Further, the growth with SK-MEL-28 melanoma was 96.4%.
`O=c1cc(NC2CCN(CCCc3ccccc3)CC2)c2cc(Cl)ccc2o1`: the growth was 5.97% (active) in the experiment with K-562 leukemia; -30.4% (active) in the experiment on MALME-3M melanoma; -62.2% (active) in the experiment with MDA-MB-231 breast; -25.3% (active) with RXF 393 renal; 17.2% in the experiment on SF-268 CNS; -44.1% (active) with SF-295 CNS. The growth is 19.4% with SF-539 CNS; -31.5% (active) with UACC-257 melanoma; 4.04% (active) in the experiment on M14 melanoma; 14.1% in the experiment with HCT-15 colon; -12.9% (active) in the experiment on HT29 colon; -5.24% (active) with SNB-75 CNS. In addition, the growth in the experiment on SNB-19 CNS was 25.6%; with U251 CNS, -24.7% (active); in the experiment on PC-3 prostate it was 0% (active); in the experiment on SK-MEL-5 melanoma, -54.6% (active); with UACC-62 melanoma, 9.81% (active); in the experiment on LOX IMVI melanoma, -1.07% (active). In the experiment with SK-MEL-28 melanoma, the growth is 8.62% (active).
In the case of `CS(=O)(=O)Nc1ccc(C(=O)NC(C(=O)NO)c2ccc(-c3cccc(F)c3)cc2)cc1` (centres undefined), the growth with K-562 leukemia is 90%; in the experiment with MALME-3M melanoma, 92%; with MDA-MB-231 breast it was 42.1%; with RXF 393 renal, 106%; in the experiment with SF-268 CNS it was 47.3%; with SF-295 CNS, 93.7%. For the same compound, the growth is 92.6% in the experiment on SF-539 CNS; 101% in the experiment with UACC-257 melanoma; 85.3% in the experiment on M14 melanoma; 91.5% in the experiment on HCT-15 colon; 53.2% in the experiment with HT29 colon; 24.8% in the experiment on SNB-75 CNS. Besides, the growth in the experiment on SNB-19 CNS was 45.2%; with U251 CNS it was 94.1%; in the experiment with PC-3 prostate, 86.9%; in the experiment on SK-MEL-5 melanoma it was 48%; in the experiment on UACC-62 melanoma, 79%; with LOX IMVI melanoma, 44.8%. The growth in the experiment on SK-MEL-28 melanoma is 91.8%; in the experiment on SK-MEL-2 melanoma, 73.6%.
In the case of `COC(=O)c1c2c(c(C)[n+]([O-])c1C)C(=O)C(NCc1ccc(F)c(F)c1)=CC2=O`, the growth in the experiment with K-562 leukemia was 18.4%; in the experiment with MALME-3M melanoma it was -70.8% (active); in the experiment on MDA-MB-231 breast it was -2.52% (active); in the experiment on RXF 393 renal, 32.2%; with SF-268 CNS, 12%; with SF-295 CNS, 18.2%. Besides, the growth in the experiment on SF-539 CNS is 2.45% (active); with UACC-257 melanoma, -30% (active); in the experiment on M14 melanoma, 4.33% (active); with HCT-15 colon it was 6.07% (active); in the experiment on HT29 colon, 11.6%; in the experiment on SNB-75 CNS, 83.6%. Moreover, the growth with SNB-19 CNS was 8.33% (active); in the experiment with U251 CNS, 2.99% (active); in the experiment with PC-3 prostate, 15.6%; with SK-MEL-5 melanoma it was -97% (active); in the experiment with UACC-62 melanoma, -15.7% (active); in the experiment on LOX IMVI melanoma, 5.3% (active). Also, the growth in the experiment on SK-MEL-28 melanoma was 50.2%.
For `O=c1oc2ccc(Cl)cc2c(=O)n1-c1ccc(F)cc1F`, the growth in the experiment on K-562 leukemia is 9.99% (active); in the experiment on MALME-3M melanoma it was -23.8% (active); with MDA-MB-231 breast it was 4.44% (active); with RXF 393 renal, 2.26% (active); in the experiment on SF-268 CNS it was 12.3%; with SF-295 CNS, -7.12% (active). For the same compound, the growth is 13.2% in the experiment on SF-539 CNS; -13.1% (active) in the experiment on UACC-257 melanoma; 20.3% with M14 melanoma; 13.5% with HCT-15 colon; 86.6% in the experiment on HT29 colon; -12% (active) in the experiment with SNB-75 CNS. Besides, the growth in the experiment on SNB-19 CNS is 13.6%; in the experiment with U251 CNS, 7.08% (active); in the experiment on PC-3 prostate, 2.49% (active); in the experiment on SK-MEL-5 melanoma, -66.9% (active); in the experiment on UACC-62 melanoma, 3.47% (active); in the experiment on LOX IMVI melanoma, 17.8%. The growth in the experiment on SK-MEL-28 melanoma was 21.8%.
Turning to `Cc1c(C(=O)OCCO)cc(-c2ccc(Cl)cc2)n1-c1ccc(Cl)cc1Cl`, the growth in the experiment with K-562 leukemia was 33%; in the experiment on MALME-3M melanoma, 76.2%; in the experiment with MDA-MB-231 breast, 74.2%; in the experiment with RXF 393 renal, 62.8%; with SF-268 CNS, 70.4%; in the experiment on SF-295 CNS, 75.3%. Further, the growth in the experiment with SF-539 CNS is 77.5%; in the experiment on UACC-257 melanoma it was 82%; with M14 melanoma, 55.6%; in the experiment on HCT-15 colon, 53.6%; in the experiment on HT29 colon, 74.6%; with SNB-75 CNS, 82.3%. Moreover, the growth was 90.6% in the experiment with SNB-19 CNS; 77.7% with U251 CNS; 70.4% in the experiment with PC-3 prostate; 67.1% with SK-MEL-5 melanoma; 54.5% in the experiment with UACC-62 melanoma; 65.1% with LOX IMVI melanoma. Further, the results for the growth in the experiment with SK-MEL-28 melanoma and in the experiment with SK-MEL-2 melanoma were 70.8% and 95.9%, respectively.
Turning to `COc1ccc(CN2CCCC(C(=O)c3ccc(C(F)(F)F)cc3)C2)c(O)c1` (centres undefined), the growth in the experiment with K-562 leukemia was 7.39% (active); in the experiment with MALME-3M melanoma, 12.7%; in the experiment with MDA-MB-231 breast, 7.33% (active); with RXF 393 renal, 20.4%; in the experiment on SF-268 CNS it was 30.5%; with SF-295 CNS, -20.8% (active). For the same compound, the growth with SF-539 CNS was 14.8%; in the experiment on UACC-257 melanoma, 40.1%; in the experiment with M14 melanoma it was 18.9%; with HCT-15 colon, 25.7%; in the experiment with HT29 colon, 1.6% (active); with SNB-75 CNS it was -1.83% (active). The growth in the experiment on SNB-19 CNS is 44.1%; in the experiment on U251 CNS, 18.5%; with PC-3 prostate, 25.6%; in the experiment on SK-MEL-5 melanoma, 19.6%; in the experiment on UACC-62 melanoma, 28.3%; in the experiment on LOX IMVI melanoma, 25.5%. In addition, in the experiment on SK-MEL-28 melanoma, the growth is 36.4%.
